Data from PubChem BioAssay (EPA / NIEHS).
Records with an inconclusive call do not appear. The source made the active and inactive calls. How the source made its calls: active means hit-call score of the fitted dose curve at least 0.9, where 1 is the maximum; inconclusive means response in the unintended direction; inactive means score below 0.9.

target: human Adrenergic, Beta 3 Receptor (Adrb3), ADRB3 (gene 155) (UniProt P13945); test: NVS_GPCR_hAdrb3: NovaScreen (NVS) G Protein-Coupled Receptor Assay for human Adrenergic, Beta 3 Receptor (Adrb3) (AID 2283262)
Sequence (P13945 whole entry, looked up): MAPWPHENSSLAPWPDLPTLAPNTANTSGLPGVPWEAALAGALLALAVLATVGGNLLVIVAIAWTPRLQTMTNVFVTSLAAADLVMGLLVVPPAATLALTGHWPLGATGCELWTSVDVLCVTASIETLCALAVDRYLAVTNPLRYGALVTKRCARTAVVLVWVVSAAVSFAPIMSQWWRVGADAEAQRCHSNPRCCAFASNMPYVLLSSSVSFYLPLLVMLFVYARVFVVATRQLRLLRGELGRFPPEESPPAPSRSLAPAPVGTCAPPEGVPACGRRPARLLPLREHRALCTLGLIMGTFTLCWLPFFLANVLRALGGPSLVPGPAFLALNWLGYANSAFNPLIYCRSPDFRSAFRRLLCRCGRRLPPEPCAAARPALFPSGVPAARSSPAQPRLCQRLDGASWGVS
Method: NVS_GPCR_hAdrb3 is a biochemical, single-readout assay that uses extracted gene-proteins from SK-N-MC pretreated with isoproteronol and 8-bromo-cAMP in a cell-free assay. Measurements were taken 1 hour after chemical dosing in a 48-well plate.NVS_GPCR_hAdrb3 is one of one assay component(s) measured or calculated from the NVS_GPCR_hAdrb3 assay. It is designed to make measurements of radioligand binding, a form of binding reporter, as detected with scintillation counting signals by Filter-based radiodetection technology.Data from the assay component NVS_GPCR_hAdrb3 was analyzed into 1 assay endpoint. This assay endpoint, NVS_GPCR_hAdrb3, was analyzed in the positive analysis fitting direction relative to DMSO as the negative control and baseline of activity. Using a type of binding reporter, loss-of-signal activity can be used to understand changes in the binding as they relate to the gene ADRB3. Furthermore, this assay endpoint can be referred to as a primary readout, because the performed assay has only produced 1 assay endpoint. To generalize the intended target to other relatable targets, this assay endpoint is annotated to the gpcr intended target family, where the subfamily is rhodopsin-like receptor.
Binding assays used specific radioligands (tritiated, iodinated) with non-radioactive competitive displacement ligands in agonist or antagonist protocols (as indicated) and various reference compounds and inhibitors to titrate specific binding to receptors and transporters. Most enzyme assays (CYPs, kinases, phosphatases, proteases, HDACs) used recombinant protein and specific substrates (fluorescence mostly, some colorimetric and radioactive) and inhibitors, followed by a biochemical separation of substrate and product. All assays for the biochemical HTS were initially run in duplicate at a single concentration (10 uM for CYP450 assays and 25 uM for all others). […] Each assay was run with positive and negative controls, and concurrent controls on every plate. The follow-up (secondary) screen tested active chemical-pairs in concentration series, as well as a few additional assays not tested in the primary screen, some selected negative inactives, and several cases re-run in the concentration series for confirmatory purposes.

Row | SMILES | AC50 | outcome
1 | CC(O)CC(C)(C)O (centres undefined) | 0.159 µM (active) | 
2 | Cc1occc1C(=O)Nc1ccc(C(=O)N2CCC(F)(F)/C(=C\C(=O)N3CCC(N4CCCCC4)CC3)c3ccccc32)cc1 |  | inactive
3 | COc1cccc([C@H](O)C2CCN(CCc3ccc(F)cc3)CC2)c1OC |  | inactive
4 | CCCCCCCCCCCC[N+](C)(C)C | 25 µM (active) | 
5 | CC/C(=C(/CC)c1ccc(O)cc1)c1ccc(O)cc1 | 13.9 µM (active) | 
6 | CCCCCCCCN(C)CCCCCCCC |  | inactive
7 | CCN(CC)C(=O)c1cc(S(=O)(=O)Cc2ccccc2)c(N2CCC(c3ccccc3)CC2)cc1N(CC)CCN(C)C |  | inactive
8 | Clc1cc(Cl)c2c(c1)N=C1CCCCCN1C2 |  | inactive
9 | CCCCOC(=O)CC(CC(=O)OCCCC)(OC(C)=O)C(=O)OCCCC |  | inactive
10 | Cc1oc2c(NC(=O)c3c(Cl)cccc3Cl)cccc2c1C(C)(C)O |  | inactive
11 | NCc1cccc(C2CCN(C(=O)c3ccc(C#Cc4ccccc4F)o3)CC2)c1 |  | inactive
12 | CN(C)C(=O)C1(N2CCCCC2)CCN(CC[C@@]2(c3ccc(Cl)c(Cl)c3)CN(C(=O)c3ccccc3)CCO2)CC1 | 23.6 µM (active) | 
13 | CCOC(=O)O[C@H](C)OC(=O)c1ccc2c(c1)cc(C(=O)NC1CCN(C(C)C)CC1)n2Cc1cc(-c2ccc(Cl)s2)on1 | 20 µM (active) | 
14 | CN(C)c1ccc(C(=C2C=CC(=[N+](C)C)C=C2)c2ccc(N(C)C)cc2)cc1 | 16.3 µM (active) | 
